Lassa entry inh: Lassa virus entry inhibition; Lassa virus pseudotype entry inhibition, cell reporter; 300,000 compounds, 1.2% hits; Potency, µM (highest dose often 37.9 µM), usual class: inhibitors; AID 540256; calls by dose curve; tested in HEK293 cells; also: nearly all actives have a fitted effect of over 50% in size
FMDV antiviral: antivirals against foot and mouth disease virus; FMDV antiviral cell-based qHTS; Potency, µM (titrated, usually from 57.9 µM), most hits filed as inhibitors; 410,000 compounds, 1.2% hits; AID 1159524; calls by dose curve; tested in HEK293T cells; also: read-out not given here; nearly all actives have a fitted effect of over 45% in size
Marburg entry inh: Marburg virus entry inhibition. Marburg virus pseudotyped entry inhibition, cell reporter. Potency, µM (series often up to 37.8 µM), usual class: inhibitors. 300,000 compounds, 1.8% hits. AID 540276; calls by dose curve; tested in HEK293 cells
HCV inh: blocks hepatitis C virus. Huh7.5.1 HCVcc-Cre infection, luciferase reporter, 44 h. AID 651820. Potency, µM (series often up to 41.8 µM), usual class: inhibitors. 340,000 compounds, 3.4% hits; active = well fitted inhibition curve with a large enough effect; inconclusive = small, poorly fitted or top-dose-only effect, or another doubt; inactive = no such curve, though single readings can be large or run the other way
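1,000 cells/well; 4 h culture; + compound; + HCVcc-Cre (~0.5 moi); 44 h; luciferase substrate, RT 15 min; read 15 sec.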
HCMV antiviral: blocks human cytomegalovirus replication; HFF cells, HCMV-luciferase reporter, 72 h; active compounds read low; activity change, negative = inhibition, % at 57.5 µM; AID 1259415; 410,000 compounds, 4.5% hits; in the data active = activity change below about -60%; inconclusive = no clear call, values can overlap the other calls; inactive = above about -39%
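Inhibition of viral replication was scored as loss of reporter luminescence in HFFs infected with HCMV-luciferase (MOI 1 PFU/cell) for 72 h; compounds tested at 2 doses, normalized to buffer and Salinomycin controls.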
Each line names hits and unclear results; the compound was inactive in the other large screens. Only some compounds are listed: those with a hit (about 7.9% of all), similar ones and a draw of the others.

O=C(c1ccc(C(F)(F)F)cc1)C1CCCN(Cc2ccc(CO)o2)C1 (centres undefined)	none (no result: Lassa entry inh, Marburg entry inh)
C=CCOc1ccc(/C=C2\SC(=Nc3cccnc3)NC2=O)cc1	Lassa entry inh 3.55µM, Marburg entry inh inconclusive
Cc1ccsc1CN(C)CC(=O)Nc1ccc([N+](=O)[O-])cc1Cl	Lassa entry inh inconclusive, Marburg entry inh 10µM, HCV inh 13µM, HCMV antiviral inconclusive
O=C(COC(=O)c1ccccc1C(=O)c1ccc(Cl)c([N+](=O)[O-])c1)NC1CC1	Lassa entry inh inconclusive, FMDV antiviral 20µM, Marburg entry inh inconclusive, HCV inh 11.2µM, HCMV antiviral -99.1
CC(=NNC(=S)N1CC2CCC(CC2)C1)c1cccc(C)n1	Lassa entry inh inconclusive, Marburg entry inh inconclusive, HCV inh inconclusive, HCMV antiviral -83
CCn1c(=NC(=O)CCS(=O)(=O)c2ccccc2)sc2cccc(OC)c21	Lassa entry inh inconclusive, FMDV antiviral 20µM, Marburg entry inh inconclusive, HCMV antiviral -74 (no result: HCV inh)
CC(C)(C)N(Cc1ccccc1)C(=O)COC(=O)c1ccccc1SCC(=O)N1CCCC1	Lassa entry inh inconclusive
Cc1ccc(C)c(NC(=S)NC(NC(=O)/C=C/c2ccccc2)C(Cl)(Cl)Cl)c1 (centres undefined)	Lassa entry inh 7.3µM, Marburg entry inh inconclusive, HCV inh inconclusive, HCMV antiviral inconclusive
O=[N+]([O-])c1ccccc1-c1cc(-c2ccccc2)cc(-c2ccccc2)[n+]1Cc1ccccc1Cl	FMDV antiviral inconclusive, HCV inh 3.5µM, HCMV antiviral -97 (no result: Lassa entry inh, Marburg entry inh)
CN(C)Cc1ccccc1Sc1ccccc1Br	none
COc1cc2[nH]c3c(N4CCN(c5ccccn5)CC4)ncnc3c2cc1OC	Lassa entry inh inconclusive, FMDV antiviral 17.8µM, Marburg entry inh 10µM, HCV inh 6.31µM (no result: HCMV antiviral)
N#Cc1cc2cc3c(cc2nc1SCC(=O)N1CCOCC1)OCCO3	Lassa entry inh inconclusive, FMDV antiviral inconclusive, Marburg entry inh inconclusive, HCMV antiviral -61
CCC(C)NC(=O)CSc1nc2ccccc2c(=O)n1CCCN1CCCCC1 (centres undefined)	none (no result: Lassa entry inh, Marburg entry inh)
Cc1[nH]n(-c2ccccc2)c(=O)c1C(C[N+](=O)[O-])c1ccc(Br)cc1 (centres undefined)	Lassa entry inh inconclusive, FMDV antiviral inconclusive, HCMV antiviral -104.3
CCOc1ccc(-c2n[nH]c(C)c2Oc2ccc(OC)cc2)c(O)c1	Lassa entry inh inconclusive, HCV inh 11.2µM
CC(=O)c1cccc(NC(=O)CSc2ccc(-c3sc(C)nc3C)nn2)c1	Lassa entry inh inconclusive, FMDV antiviral inconclusive, Marburg entry inh inconclusive, HCV inh inconclusive
COc1ccc(CCN2CC(C(=O)N(C)Cc3ccc(C)o3)CCC2=O)cc1 (centres undefined)	Lassa entry inh inconclusive, Marburg entry inh inconclusive
O=C(CN1C(=O)NC2(CCCC2)C1=O)Nc1nc2c(F)cc(F)cc2s1	none
Cc1cc(C)cc(NC(=O)CN(c2cccc(C)c2C)S(=O)(=O)c2ccccc2)c1	Marburg entry inh inconclusive, HCMV antiviral inconclusive (no result: HCV inh)
CCOC(=O)N1CCN(Cc2nc3cc(NC(=O)c4ccccc4Cl)ccc3n2C(C)C)CC1	FMDV antiviral inconclusive, Marburg entry inh inconclusive, HCMV antiviral -90.0 (no result: HCV inh)
CCCCCCN1C[C@H](n2cc(COC(=O)c3ccccc3)nn2)[C@@H](O)C[C@@H]1c1ccccc1	none (no result: Lassa entry inh, Marburg entry inh, HCV inh)
C=CCC[C@@H](Cc1ccc(F)cc1)C(=O)OC[C@H](Cc1c[nH]c2ccccc12)NC(=O)[C@@H](CC=C)CC(=O)N[C@H](CO)Cc1ccccc1	none (no result: Lassa entry inh, Marburg entry inh)
CCc1cccc2[nH]c3cc([N+](=O)[O-])ccc3c12	HCV inh inconclusive, HCMV antiviral -61.2
COC(=O)N/N=C/c1ccccc1Cl	Lassa entry inh inconclusive, HCMV antiviral -74.7
COc1cc2c(cc1NC(=O)/C=C/c1cc(OC)c(OC)c(OC)c1)oc1ccccc12	Lassa entry inh inconclusive, FMDV antiviral inconclusive, Marburg entry inh 8.9µM, HCV inh 8.9µM
Cn1c(CN2CCOCC2)nc2cc(NC(=O)c3ccc(F)cc3)ccc21	HCV inh inconclusive, HCMV antiviral -75.4 (no result: FMDV antiviral)
O=C(/C=C/c1ccc2c(c1)OCO2)Nc1nc(-c2ccccc2)cs1	FMDV antiviral 14.1µM, Marburg entry inh inconclusive, HCV inh 6.31µM, HCMV antiviral inconclusive
COc1cc2c(cc1NC(=S)NC(=O)c1c(OC)cccc1OC)oc1ccccc12	HCMV antiviral inconclusive (no result: Lassa entry inh)
COc1ccc2nc(N3CCN(C(=O)CS(=O)(=O)c4ccc(C)cc4)CC3)sc2c1	FMDV antiviral inconclusive, HCMV antiviral -64 (no result: Marburg entry inh, HCV inh)
CCN(Cc1ccncc1)Cc1nc(-c2ccc(C(=O)OC)cc2)no1	Marburg entry inh inconclusive
N=c1c(S(=O)(=O)c2ccc(Cl)cc2)cc2c(=O)n3ccccc3nc2n1CCN1CCOCC1	HCV inh 13µM
CC(C)C[C@H]1CNC(=S)N1C[C@H]1CCCN1C[C@H](Cc1ccc(O)cc1)N1C[C@H](Cc2ccc(O)cc2)N(CC2CCCCCC2)C1=S	HCMV antiviral -82.8 (no result: Lassa entry inh, Marburg entry inh, HCV inh)
C#CCSc1nnc(CNS(=O)(=O)c2ccc(Br)cc2)n1C	none (no result: Lassa entry inh, Marburg entry inh)
CCCCCCN1C[C@H](n2cc(C3CC3)nn2)[C@@H](O)C[C@H]1c1ccc(Cl)cc1	Lassa entry inh 15.8µM (no result: FMDV antiviral, Marburg entry inh, HCV inh, HCMV antiviral)
COc1ccc(-c2nn(C)c3sc(C(=O)Nc4cccc(F)c4)cc23)cc1OC	Lassa entry inh inconclusive, FMDV antiviral inconclusive, HCMV antiviral -85 (no result: Marburg entry inh, HCV inh)
O=C(C[C@@H]1C/C=C/CC[C@H](Cc2ccc(F)cc2)C(=O)OCCNC1=O)N[C@H](CO)Cc1ccccc1	HCV inh 10µM (no result: Lassa entry inh, Marburg entry inh)
Cc1ccc(N(CC(=O)Nc2ccccc2-c2ccccc2)S(=O)(=O)c2ccccc2)cc1	Lassa entry inh inconclusive, Marburg entry inh inconclusive, HCV inh 10µM, HCMV antiviral -69.9
Cc1ccc(N2C(=O)c3cccc4c([N+](=O)[O-])ccc(c34)C2=O)c2cccnc12	FMDV antiviral inconclusive, HCMV antiviral inconclusive (no result: Lassa entry inh, Marburg entry inh)
CN1/C(=C/c2cc[n+](C)c3ccccc23)C=Cc2ccccc21	Lassa entry inh inconclusive, FMDV antiviral 14.1µM, Marburg entry inh 3.98µM, HCV inh inconclusive (no result: HCMV antiviral)
CCCCCc1ccc(-c2ccc(/C=C/C(=O)O)cc2)nc1	Lassa entry inh inconclusive, FMDV antiviral inconclusive, Marburg entry inh inconclusive, HCMV antiviral inconclusive
CCOC(=O)c1c(-c2ccc(OC)cc2)csc1NC(=O)CCN1C(=O)c2ccccc2C1=O	HCV inh inconclusive
CCN1C(=O)/C(=C/c2nc3ccccc3c(=O)n2-c2ccc(C)cc2)c2ccccc21	FMDV antiviral inconclusive, Marburg entry inh inconclusive, HCMV antiviral -78
CC1CN(C(=O)CSc2nc(N)cc(N)n2)CC(C)O1 (centres undefined)	none (no result: Lassa entry inh, Marburg entry inh)
Cc1nnc(SCC(=O)Nc2ccc(-c3nc4ccccc4s3)cc2)s1	Lassa entry inh 10µM, Marburg entry inh inconclusive
CC(=O)N1CCN2C(=O)C1CCCC(=O)c1cc(C3CCCCC3)ccc12 (centres undefined)	none
CN(C)Cc1ccccc1Sc1cccc2ccccc12	Lassa entry inh 15µM, FMDV antiviral inconclusive, Marburg entry inh 21µM, HCV inh inconclusive
C=CCc1cccc(/C=N/NC(=O)c2ccccc2Br)c1O	HCV inh 14.1µM, HCMV antiviral -99.1 (no result: Lassa entry inh, Marburg entry inh)
CCC(C)NC(=O)C1(N2C(=O)c3ccccc3C2=O)CCCC1 (centres undefined)	none
Cc1ncc2c(c1CNC(=O)/C=C/c1cccs1)CCN(C(=O)c1c(C)noc1C)C2	none (no result: Lassa entry inh, Marburg entry inh, HCV inh, HCMV antiviral)
CCOc1ccccc1CN1CCNC(=O)C1CC(=O)NCc1nccn1CC (centres undefined)	HCMV antiviral -67.4

Assay outcomes from PubChem BioAssay.
